# CYP2C9 inh = inhibitors of human CYP2C9 | CYP2C9 Supersomes, luciferin-H conversion, luminescence | inhibition, % at 5 µM | 96,000 tested, 20% active;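 active = blocking of liver enzyme CYP2C9 beyond about 50% at 5 µM, limit read from the data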
# Target sequence (P11712 whole entry, looked up): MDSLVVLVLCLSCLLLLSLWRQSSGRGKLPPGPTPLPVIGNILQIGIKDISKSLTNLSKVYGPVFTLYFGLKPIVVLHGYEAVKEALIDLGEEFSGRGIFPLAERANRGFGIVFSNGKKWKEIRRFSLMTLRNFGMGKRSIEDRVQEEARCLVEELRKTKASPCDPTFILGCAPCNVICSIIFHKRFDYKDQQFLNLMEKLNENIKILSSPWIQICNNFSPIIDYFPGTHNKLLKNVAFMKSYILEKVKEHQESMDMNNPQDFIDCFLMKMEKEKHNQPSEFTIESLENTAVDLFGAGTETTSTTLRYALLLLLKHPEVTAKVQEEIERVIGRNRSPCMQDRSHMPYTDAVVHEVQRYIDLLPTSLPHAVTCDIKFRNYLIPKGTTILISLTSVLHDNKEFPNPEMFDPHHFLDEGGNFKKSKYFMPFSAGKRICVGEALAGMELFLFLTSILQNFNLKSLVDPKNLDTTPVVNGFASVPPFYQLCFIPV
# CYP2C19 inh = blocks human cytochrome P450 2C19. 96,000 tested, 21% active. CYP2C19 Supersomes, luciferin-H EGE luminescence, 30 min. inhibition, % at 5 µM. AID 778;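 active = CYP2C19 inhibition above a set limit at 5 µM in the primary screen, cut at about 50% in these data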
# E-sel TNF inh = blocks E-selectin expression induced by TNF alpha | HUVEC TNFa-induced E-selectin immunofluorescence, high content | 120,000 tested, 0.71% active | inhibition, % at 2 µM | AID 1246;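 active = inhibition above the batch mean plus 3 SD, and confirmed as a hit on visual image review, cut at about 43% in these data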
# CYP2C9 act = activators of human CYP2C9; P11712; recombinant CYP2C9, luciferin-H conversion, luminescence; hits give high values; factor 1 = untreated enzyme, 0 = blocked; activation factor at 5 µM; 96,000 tested, 1.4% active; AID 1024;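 active = activation factor of 2 or more for CYP2C9 at a 5 µM dose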
# CYP2C19 activ = cytochrome P450 2C19 (human) activation | recombinant CYP2C19, luciferin-H EGE luminescence; hits give high values; 0 = fully inhibited enzyme, 1 = untreated enzyme | activation factor at 5 µM | 96,000 tested, under 10 active | AID 1025;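 active = activation factor of at least 2 at 5 µM in the primary screen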
# F-actin modifier = alters cytoskeleton assembly in HUVEC cells | 91,000 tested, 0.18% active | AID 836 | inhibition, % at 2 µM | HUVEC TNFa F-actin phalloidin imaging, high content;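 active = inhibition above the batch mean plus 3 SD and confirmed as a hit by visual image inspection, cut at about 30% in these data, passing the limit was not always enough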
# Hits are given with their value; n = inactive; x = not tested or not shown. Compounds with a hit are over-represented: about 22% of the library has one in this group of screens.
SMILES,CYP2C9 inh,CYP2C19 inh,E-sel TNF inh,CYP2C9 act,CYP2C19 activ,F-actin modifier
CCCNS(=O)(=O)c1ccc(CCC(=O)Nc2ccc3c(c2)OCCO3)cc1,x,x,n,x,x,x
Cn1c(CSc2nc3ccccc3n2C)nc2ccccc21,n,84,n,n,n,n
CCNC(=O)COC(=O)c1ccc(-n2nc(C)cc2C)cc1,x,x,n,x,x,x
O=C(CCn1c(=O)c2ccccc2n(CC(=O)NC2CCCC2)c1=O)NCCc1ccc(Cl)cc1,69,55,n,n,n,n
O=C(CSc1ncc(-c2ccc(F)cc2)n1Cc1ccco1)Nc1ccc2c(c1)OCO2,72.6,n,n,n,n,n
Cn1cccc1-c1cc(C(=O)O)[nH]n1,n,n,x,n,n,x
COC(=O)C1=C(C)NC(C)=C(C(=O)OC)C1c1cn(-c2ccccc2)nc1-c1ccco1,83,n,n,n,n,n
O=C(CN1CCN(CC(=O)Nc2ccc(OCc3ccccc3)cc2)CC1)Nc1ccc(F)cc1,x,x,64,x,x,n
Cc1cc(-n2c(C)cc(C(=O)CSc3nnc4sc5ccccc5n34)c2C)no1,n,87.4,n,n,n,n
CCc1ccc(NC(=O)NCCN2CCc3ccccc3C2)cc1,x,x,n,x,x,n
COc1ccc(S(=O)(=O)NCC(c2cccnc2)N2CCN(c3ccccc3OC)CC2)cc1C (stereo not drawn),n,74,x,n,n,x
CSc1cc(-c2ccc(Cl)cc2)c(C(=O)NN)s1,65,70,n,n,n,n
CCN(C(=O)c1sc(N)c(C#N)c1C)C1CCCCC1,n,59,n,n,n,x
CN(C(=O)COc1ccccc1C(=O)NCCc1ccccc1)c1ccccc1,x,x,n,x,x,x
CCCc1cc(=O)oc2cc(C)cc(OCC(=O)O)c12,n,n,n,n,n,n
Cc1ccccc1N1C(=O)CC2(CCCC2)CC1=O,x,x,n,x,x,x
COc1ccc(C2CC(c3cccs3)=NN2S(C)(=O)=O)cc1OC (stereo not drawn),x,x,n,x,x,x
COc1cccc(NS(=O)(=O)c2ccc3[nH]cc(C(=O)NCCC(C)C)c(=O)c3c2)c1,70,n,n,n,n,n
CCOCC(=O)NCc1ccc2c(c1)OCO2,n,n,n,n,n,n
COCCn1c(C)cc(C(=O)CSc2nc3ccccc3c(=O)[nH]2)c1C,n,n,n,n,n,n
CCOc1ccc(-n2cnnn2)cc1S(=O)(=O)NCCc1ccc(OC)c(OC)c1,n,n,n,n,n,n
OC(COCc1cccs1)CN1CCN(c2cccc(Cl)c2)CC1 (stereo not drawn),x,x,n,x,x,x
Cc1cccc(NS(=O)(=O)c2cccs2)c1,n,93,n,n,n,n
Cc1cc(C)nc(SCC(=O)c2ccc3c(c2)OCCO3)n1,n,n,n,n,n,n
C=CCNc1nc2c3ccccc3n(C(C)=O)c2s1,68,n,x,n,n,n
SMILES,CYP2C9 inh,CYP2C19 inh,E-sel TNF inh,CYP2C9 act,CYP2C19 activ,F-actin modifier
CCCC12C(=O)C(C)(C(c3ccccc3)=C1c1ccccc1)C1C(=O)N(c3ccc(C)cc3)C(=O)C12 (stereo not drawn),x,x,n,x,x,x
Cc1ccc(-n2nnnc2SCC(=O)Nc2cccc(NC(=O)c3ccco3)c2)cc1C,n,50,n,n,n,n
CCOC(=O)CC1=CC(C)(CC(=O)OCC)C(C#N)(C#N)C(N)=C1C#N (stereo not drawn),79,n,x,n,n,n
CN(CC(=O)Nc1ccc(F)cc1)c1ccc(S(=O)(=O)N2CCCC2)cn1,x,x,n,x,x,x
COc1ccc(OC)c(N2Cc3cc(C)c(C)cc3C2)c1,88,n,n,n,n,n
CC(C)(C)n1nnnc1C(c1cccnc1)N1CCN(c2ccccn2)CC1 (stereo not drawn),x,x,n,x,x,x
Oc1cccc(-c2nc3ccc4ccccc4c3c3c2CCC3)c1,n,n,n,n,n,n
COc1cc(NS(=O)(=O)c2ccc(NC(=O)CSC3=NCCS3)cc2)nc(OC)n1,n,n,n,n,n,n
CCCOc1ccc(N2C(=O)CC(NCc3cccs3)C2=O)cc1 (stereo not drawn),x,x,n,x,x,n
c1ccc2c3c([nH]c2c1)-c1[nH]ncc1CC3,67.1,n,n,n,n,n
Cc1ccc(-n2c(SCC(=O)NCC3CCCO3)nc3n[nH]c(C)c3c2=N)cc1Cl (stereo not drawn),n,n,n,n,n,x
COC(=O)C(O)(CC(=O)Nc1cc(OC)c(OC)c(OC)c1)C(F)(F)F (stereo not drawn),x,x,n,x,x,n
COc1ccc(N2CCN(C(=O)c3ccc(NS(=O)(=O)c4ccc(F)c(F)c4)cc3)CC2)cc1,93,n,n,n,n,n
Cc1cc(C(=O)COC(=O)CC2Sc3ccccc3NC2=O)c(C)n1-c1ccc2c(c1)OCO2 (stereo not drawn),x,x,n,x,x,x
Cc1ccc(Cl)cc1N1CCN(Cc2nc3ccsc3c(=O)[nH]2)CC1,n,70,x,n,n,n
COc1ccc(S(=O)(=O)Nc2nc3ccccc3nc2Nc2ccc3c(c2)OCO3)cc1,x,x,n,x,x,x
Cc1ccc(CC2S/C(=C(/C#N)C(=O)NCc3ccco3)N(c3ccccc3)C2=O)cc1 (stereo not drawn),n,n,n,n,n,63.4
O=C(Nc1ccc(N2CCOCC2)cc1)C1CCCN(S(=O)(=O)c2cccc(C(F)(F)F)c2)C1 (stereo not drawn),n,63,n,n,n,n
Cc1nnc(SCc2ccccc2F)n1NCc1cccs1,55.4,92.9,n,n,n,n
CC(C)(C)n1nnnc1C(c1cccs1)N(Cc1ccccc1)Cc1cccnc1 (stereo not drawn),n,n,n,n,n,n
O=c1cc(CN2CCC3(CC2)OCCO3)c2c(ccc3ccccc32)o1,n,78,x,n,n,n
O=C(Nc1cccc(NC(=O)c2nccc3ccccc23)c1)c1ccco1,n,n,x,2,n,x
COc1ccc(NC(=O)CN(c2ccc(C(C)C)cc2)S(=O)(=O)c2c(C)noc2C)cc1OC,n,52.3,x,n,n,n
CCOc1cc(S(=O)(=O)NCc2ccccn2)c(C)cc1C,n,59,n,n,n,n
O=C(c1cccnc1)N1CCN(c2ccc(Cl)cc2)CC1,x,x,n,x,x,x
SMILES,CYP2C9 inh,CYP2C19 inh,E-sel TNF inh,CYP2C9 act,CYP2C19 activ,F-actin modifier
Fc1ccccc1COc1ccc(-c2nnn(Cc3ccccc3F)n2)cc1,n,n,x,n,n,n
Cc1noc(C)c1CSc1ncnc2sc3c(c12)CCCCC3,x,x,n,x,x,x
c1ccc(OCCOc2ncnc3ccccc23)cc1,n,60,n,n,n,x
COc1cc(C(c2nnnn2C(C)(C)C)N2CCN(c3nc4ccccc4s3)CC2)ccc1O (stereo not drawn),97,61,n,n,n,n
CCN1CCN(c2ncnc3sc(C(=O)Nc4ccccc4F)c(C)c23)CC1,n,n,n,n,n,n
Cc1ccc(S(=O)(=O)c2cn(CC(=O)Nc3ccccc3)c3ccc(F)cc3c2=O)cc1,x,x,n,x,x,x
Cc1ccccc1NC(=O)CN(C)S(=O)(=O)c1cccc2cccnc12,88,72,x,n,n,n
Cc1onc(-c2c(Cl)cccc2Cl)c1C(=O)N1CCc2ccccc2C1,73,77,n,n,n,n
COC(=O)c1cc2ccsc2n1CC(=O)Nc1cc(C)cc(C)c1,66,n,n,n,n,n
COC(=O)c1cc2ccsc2n1CC(=O)NCC1CCCO1 (stereo not drawn),n,n,x,n,n,n
O=C(Cc1ccccc1[N+](=O)[O-])Nc1ccc2c(c1)OCCO2,x,x,n,x,x,x
